# From PubChem BioAssay (NCATS)
# Results filed as inconclusive are left out. A number with no mark means an inactive call. Calls of active or inactive are those of the source. The call rests on the fitted dose curve; in most records, active means well fitted inhibition curve with a large enough effect; inconclusive means small, poorly fitted or top-dose-only effect; inactive means flat fitted curve, though single readings scatter.
# Assays:
# Test in all cases: Cytotoxic Profiling of Annotated Libraries Using Quantitative High-Throughput Screening (AID 1296008); further: nearly all actives have a fitted effect of over 60% in size
# Conditions in all cases: Five cell lines viability, CellTiter-Glo ATP luminescence, 48-72 h; max response: active compounds read low
# [1] = tested on: HEK293
# Summary of the method: (§1)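 Cytotoxicity was measured as CellTiter-Glo ATP luminescence, read after 10 min at room temperature. Compound treatment of the cells lasted 48 or 72 hr at 37 degrees Celsius in a qHTS format.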
# [2] = tested on: NIH3T3
# Summary of the method: as §1
# [3] = tested on: HaCat
# Summary of the method: as §1
# [4] = tested on: KB-3-1
# Summary of the method: as §1
# On the % scale 0 is the no-effect control and ±100 the full control effect; potency means the concentration at half of the fitted maximal effect.
compound,measurement,setting,value
Cc1sc2c(c1C)C(c1ccc(Cl)cc1)=N[C@@H](CC(=O)Nc1ccc(OCCOCCOCCOCCNc3cccc4c3C(=O)N(C3CCC(=O)NC3=O)C4=O)cc1)c1nnc(C)n1-2 (some centres undefined),Potency,[1],0.0447 µM (active)
same,max response,[2],-54%
COc1ccc(Oc2c(Cl)cnn(-c3cc(C)cc(C)c3)c2=O)cc1,Potency,[1],8.2 µM (active)
same,Potency,[2],25.9 µM (active)
Cc1cn2cc(C(=O)N(C)CCO)cc(NC3CCOc4cccc(C)c43)c2n1 (centres undefined),max response,[3],-18.4%
same,outcome,[4],inactive
C=C1C(=O)OC2/C=C(\CO)CC/C=C(\C=O)C(OC)C(OC(=O)C(C)CC)C12 (centres undefined),max response,[3],-18%
same,outcome,[4],inactive
C=C(C)C(=O)O[C@H]1C[C@@](C)(O)C2(O)CCC(C)(/C=C3/OC(=O)C(COC)=C31)O2 (some centres undefined),Potency,[1],3.21 µM (active)
same,Potency,[2],10.1 µM (active)
CN(C)Cc1ccc(-c2cnn3c(-c4cccc(NC(=O)c5cccc(C(F)(F)F)c5)c4)ccnc23)cc1,Potency,[1],7.31 µM (active)
same,Potency,[2],16.4 µM (active)
O=S(=O)(NCc1cccc2ccccc12)c1cc(Cl)c(Oc2cccc(N3CCNCC3)c2)s1,Potency,[1],10.3 µM (active)
same,Potency,[2],14.6 µM (active)
CC(=O)OC1C(O)CC2(C)C(CCC3(C)C2CC=C2C4C5(CCC(CO[C@@H]6O[C@H](CO)[C@@H](O)[C@H](O)[C@H]6O)(OC5=O)C4(C)O)C(O)CC23C)C1(C)C (some centres undefined),max response,[3],-8.16%
same,outcome,[4],inactive
same,max response,[2],2.97%
CC(C)(C)Oc1ccc(OCC2Cc3ccccc3CN2C(=O)c2cccc3ccccc23)cc1 (centres undefined),Potency,[1],13 µM (active)
same,max response,[2],-2.51%
